# Reference: the supplement of paper PMC12045047
# Tested on: primary human airway basal cells (HBEC, luciferase-transduced)
# Experiment: proliferation (luciferase bioluminescence) Z score relative to plate mean; higher = more proliferation / more cells, active = 1.96 or more
# Conditions: donor: 1; 0.5 µM; library: ENZO Libraries; 4 days
# Protocol: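 Primary human bronchial epithelial (airway basal) cells from two donors, lentivirally transduced with pHIV-Luc-ZsGreen, were seeded at 2000 cells/well in 384-well plates in FAD medium with ENZO or Prestwick library compounds and cultured for 4 days. Luciferin was then added and bioluminescence was read as a measure of cell number. Relative light units were converted to Z scores against the plate, and the mean of triplicate wells is reported.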
row,SMILES,proliferation
1,O=C1Cc2c([nH]c3ccc(Br)cc23)-c2ccccc2N1 [Kenpaullone],3.89 (active)
2,CN(C)c1ccc(/C=C2/C(=O)Nc3ccccc32)cc1,-0.0148 (inactive)
3,COc1cc2ncc(-c3ccccc3)nc2cc1OC,2.2 (active)
4,N[C@H](C(=O)O)[C@@H]1CC(Cl)=NO1 [Acivicin],-0.75 (inactive)
5,CC1CNc2c(cccc2S(=O)(=O)N[C@@H](CCCNC(=N)N)C(=O)N2CC[C@@H](C)C[C@@H]2C(=O)O)C1 (stereo not given in full) [Argatroban],0.0616 (inactive)
6,O=C1CCc2c(ccc3ccccc23)O1 [Splitomicin],-0.477 (inactive)
7,O=C(O)c1cc(N(Cc2ccccc2O)Cc2cc(O)ccc2O)ccc1O [Lavendustin A],-0.351 (inactive)
8,CC(NC(=O)c1ccccc1/N=C/c1c(O)ccc2ccccc12)c1ccccc1 (stereo not given) [Sirtinol],-0.129 (inactive)
9,N#CC(=Cc1ccc2[nH]ccc2c1)C(N)=C(C#N)C#N,0.0615 (inactive)
10,Cc1ccc(NC(=O)c2cccc(N(C)C)c2)cc1NC(=O)c1ccc(O)cc1,0.389 (inactive)
11,O=C(O)CCCc1ccccc1,-0.468 (inactive)
12,CO[C@H]1C[C@@H]2CC[C@@H](C)[C@@](O)(O2)C(=O)C(=O)N2CCCC[C@H]2C(=O)O[C@H]([C@H](C)C[C@@H]2CC[C@@H](O)[C@H](OC)C2)CC(=O)[C@H](C)/C=C(\C)[C@@H](O)[C@@H](OC)C(=O)[C@H](C)C[C@H](C)/C=C/C=C/C=C/1C [Rapamycin],-3.38 (inactive)
13,Nc1ccccc1NC(=O)CCCCCCC(=O)Nc1ccccc1,0.133 (inactive)
14,CCCCC[C@H](CC(=O)NO)C(=O)N[C@H](C(=O)N1CCC[C@H]1CO)C(C)C [Actinonin],-0.508 (inactive)
15,C=C1C(=O)O[C@@H](CCC)[C@@H]1C(=O)O [Butyrolactone 3],-0.342 (inactive)
16,Nc1ccc(CC(CC(=O)O)C(=O)O)cc1 [4-Amino-D L-benzylsuccinic acid],0.379 (inactive)
17,CC1(C)C[C@@H]1C(=O)N/C(=C\CCCCSC[C@H](N)C(=O)O)C(=O)O [Cilastatin],-0.499 (inactive)
18,C[C@]1(Cn2ccnn2)[C@H](C(=O)O)N2C(=O)C[C@H]2S1(=O)=O [Tazobactam],0.216 (inactive)
19,O=c1cc(N2CCOCC2)oc2c(-c3ccccc3)cccc12,-0.437 (inactive)
20,C[C@H](NC(=O)[C@@H]1CCCN1C(=O)[C@@H]1CCCN1C(=O)[C@@H](O)[C@H](N)Cc1ccccc1)C(N)=O [Apstatin],-0.513 (inactive)

# Same assay, conditions: donor: 1; 5 µM; library: ENZO Libraries; 4 days
row,SMILES,proliferation
1,O=C1Cc2c([nH]c3ccc(Br)cc23)-c2ccccc2N1 [Kenpaullone],-0.683 (inactive)
2,CN(C)c1ccc(/C=C2/C(=O)Nc3ccccc32)cc1,1.43 (inactive)
3,COc1cc2ncc(-c3ccccc3)nc2cc1OC,2.78 (active)
4,N[C@H](C(=O)O)[C@@H]1CC(Cl)=NO1 [Acivicin],-1.56 (inactive)
5,CC1CNc2c(cccc2S(=O)(=O)N[C@@H](CCCNC(=N)N)C(=O)N2CC[C@@H](C)C[C@@H]2C(=O)O)C1 (stereo not given in full) [Argatroban],-0.0211 (inactive)
6,O=C1CCc2c(ccc3ccccc23)O1 [Splitomicin],-0.269 (inactive)
7,O=C(O)c1cc(N(Cc2ccccc2O)Cc2cc(O)ccc2O)ccc1O [Lavendustin A],-0.457 (inactive)
8,CC(NC(=O)c1ccccc1/N=C/c1c(O)ccc2ccccc12)c1ccccc1 (stereo not given) [Sirtinol],-0.361 (inactive)
9,N#CC(=Cc1ccc2[nH]ccc2c1)C(N)=C(C#N)C#N,-0.386 (inactive)
10,Cc1ccc(NC(=O)c2cccc(N(C)C)c2)cc1NC(=O)c1ccc(O)cc1,0.18 (inactive)
11,O=C(O)CCCc1ccccc1,-0.326 (inactive)
12,CO[C@H]1C[C@@H]2CC[C@@H](C)[C@@](O)(O2)C(=O)C(=O)N2CCCC[C@H]2C(=O)O[C@H]([C@H](C)C[C@@H]2CC[C@@H](O)[C@H](OC)C2)CC(=O)[C@H](C)/C=C(\C)[C@@H](O)[C@@H](OC)C(=O)[C@H](C)C[C@H](C)/C=C/C=C/C=C/1C [Rapamycin],-1.63 (inactive)
13,Nc1ccccc1NC(=O)CCCCCCC(=O)Nc1ccccc1,0.0632 (inactive)
14,CCCCC[C@H](CC(=O)NO)C(=O)N[C@H](C(=O)N1CCC[C@H]1CO)C(C)C [Actinonin],-0.446 (inactive)
15,C=C1C(=O)O[C@@H](CCC)[C@@H]1C(=O)O [Butyrolactone 3],0.149 (inactive)
16,Nc1ccc(CC(CC(=O)O)C(=O)O)cc1 [4-Amino-D L-benzylsuccinic acid],-0.241 (inactive)
17,CC1(C)C[C@@H]1C(=O)N/C(=C\CCCCSC[C@H](N)C(=O)O)C(=O)O [Cilastatin],-0.038 (inactive)
18,C[C@]1(Cn2ccnn2)[C@H](C(=O)O)N2C(=O)C[C@H]2S1(=O)=O [Tazobactam],0.201 (inactive)
19,O=c1cc(N2CCOCC2)oc2c(-c3ccccc3)cccc12,-0.857 (inactive)
20,C[C@H](NC(=O)[C@@H]1CCCN1C(=O)[C@@H]1CCCN1C(=O)[C@@H](O)[C@H](N)Cc1ccccc1)C(N)=O [Apstatin],-0.193 (inactive)
